According to PubChem BioAssay (EPA / NIEHS):
Active and inactive are the calls of the source. Rule for the calls: active = hit-call score of the fitted dose curve at least 0.9, where 1 is the maximum; inactive = score below 0.9.

Key:
Conditions in all cases: mRNA level, 48 h; actives raise or lower the signal
[1] = read-out: Glutathione S-transferase M3 (GSTM3), GSTM3 (gene 2947); test: LTEA_HepaRG_GSTM3: Life Technologies and Expression Analysis (LTEA) Assay for Glutathione S-transferase M3 (GSTM3) using HepaRG (AID 2283501)
Summary of the method: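 Changes in GSTM3 expression, an oxidative-stress marker, were scored by bidirectional curve fitting against 0.5% DMSO vehicle. Human HepaRG cultures received chemicals for 48 h in duplicate, highest concentration 100 uM with half-log dilutions.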

[2] = read-out: Heat shock 70 kDa protein 1 (HSPA1A), gene 3303; test: LTEA_HepaRG_HSPA1A: Life Technologies and Expression Analysis (LTEA) Assay for Heat shock 70 kDa protein 1 (HSPA1A) using HepaRG (AID 2283502)
Summary of the method: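 Differentiated human HepaRG cells in serum-free induction medium were exposed in duplicate for 48 h to eight concentrations (top 100 uM, half-log steps, 0.5% DMSO). HSPA1A mRNA was quantified by qRT-PCR, normalized to ACTB, GAPDH and POLR2A, and fitted bidirectionally against DMSO.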

[3] = read-out: Hypoxia-inducible factor 1-alpha (Homo sapiens) (UniProt Q16665); test: LTEA_HepaRG_HIF1A: Life Technologies and Expression Analysis (LTEA) Assay for Hypoxia-inducible factor 1 (HIF1A) Trancription factor using HepaRG (AID 2283503);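 note: HIF1A transcript by TaqMan qRT-PCR normalized to ACTB GAPDH and POLR2A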
Summary of the method: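 HepaRG, 48 h exposure, 8-pt half-log series from 100 uM, 0.5% DMSO vehicle, duplicates. Readout: HIF1A transcript by qRT-PCR (Fluidigm array), housekeeping-normalised. Bidirectional curve fit vs DMSO baseline.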

[4] = read-out: 3-Hydroxy-3-Methylglutaryl-CoA Synthase 2 (HMGCS2), HMGCS2 (gene 3158); test: LTEA_HepaRG_HMGCS2: Life Technologies and Expression Analysis (LTEA) Assay for 3-Hydroxy-3-Methylglutaryl-CoA Synthase 2 (HMGCS2) using HepaRG (AID 2283504)
Summary of the method: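 Expression of HMGCS2 in human HepaRG liver cells is measured by qRT-PCR 48 h after dosing (highest 100 uM, half-log series, 0.5% DMSO). Values come from bidirectional concentration-response fitting with DMSO as baseline.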

[5] = read-out: HGF (gene 3082); test: LTEA_HepaRG_HGF: Life Technologies and Expression Analysis (LTEA) Assay for Hepatocyte Growth Facto (HGF) using HepaRG (AID 2283505)
Summary of the method: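 Gain or loss of HGF mRNA in human HepaRG liver cells after 48 h chemical exposure; eight concentrations up to 100 uM with 0.5% DMSO vehicle, quantified by TaqMan qRT-PCR.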

[6] = read-out: Intercellular Adhesion Molecule 1 (ICAM1), ICAM1 (gene 3383); test: LTEA_HepaRG_ICAM1: Life Technologies and Expression Analysis (LTEA) Assay for Intercellular Adhesion Molecule 1 (ICAM1) using HepaRG (AID 2283507)
Summary of the method: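 Gain or loss of transcript in HepaRG hepatic cells is quantified by qRT-PCR after 48 h chemical exposure (up to 100 uM, half-log steps), with DMSO as baseline.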

[7] = read-out: Insulin-like growth factor-binding protein 1 (IGFBP1), IGFBP1 (gene 3484); test: LTEA_HepaRG_IGFBP1: Life Technologies and Expression Analysis (LTEA) Assay for Insulin-like growth factor-binding protein 1 (IGFBP1) using HepaRG (AID 2283508)
Summary of the method: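 mRNA induction or loss was quantified by qRT-PCR after 48 h chemical exposure of human HepaRG cells, with 0.5% DMSO as vehicle and baseline. Concentration-response over eight points up to 100 uM.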

[8] = read-out: Interleukin 6 (IL6), IL6 (gene 3569); test: LTEA_HepaRG_IL6: Life Technologies and Expression Analysis (LTEA) Assay for Interleukin 6 (IL6) using HepaRG (AID 2283509)
Summary of the method: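 HepaRG cells exposed in duplicate for 48 h to eight half-log concentrations, top 100 uM, in 0.5% DMSO serum-free induction medium. mRNA measured by qRT-PCR, normalized to ACTB, GAPDH and POLR2A. Bidirectional fit versus DMSO.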

[9] = read-out: Interleukin 6 Receptor (IL6R), IL6R (gene 3570); test: LTEA_HepaRG_IL6R: Life Technologies and Expression Analysis (LTEA) Assay for Interleukin 6 Receptor (IL6R) using HepaRG (AID 2283510)
Summary of the method: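 Differentiated human HepaRG cells, plated 48 h then switched to serum-free induction medium, were dosed in duplicate for 48 h at eight half-log concentrations up to 100 uM in 0.5% DMSO. IL6R mRNA quantified by qRT-PCR, normalized to ACTB/GAPDH/POLR2A; bidirectional fit versus DMSO.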

[10] = read-out: Potassium channel subfamily K member 1 (KCNK1), KCNK1 (gene 3775); test: LTEA_HepaRG_KCNK1: Life Technologies and Expression Analysis (LTEA) Assay for Potassium channel subfamily K member 1 (KCNK1) using HepaRG (AID 2283511)
Summary of the method: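 Differentiated HepaRG cells, 48 h exposure in serum-free induction medium with 0.5% DMSO; 8 concentrations, half-log from 100 uM, duplicate. KCNK1 mRNA by qRT-PCR, normalized to ACTB, GAPDH, POLR2A; bidirectional fit vs DMSO.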

[11] = read-out: Keratin 19 (KRT19), KRT19 (gene 3880); test: LTEA_HepaRG_KRT19: Life Technologies and Expression Analysis (LTEA) Assay for Keratin 19 (KRT19) using HepaRG (AID 2283512)
Summary of the method: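 Gene-expression endpoint in the human liver line HepaRG after 48 h exposure to up to 100 uM test chemical with 0.5% DMSO vehicle; KRT19 mRNA by qRT-PCR, analyzed bidirectionally versus DMSO.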

[12] = read-out: JUN Transcription Factor, JUN (gene 3725); test: LTEA_HepaRG_JUN: Life Technologies and Expression Analysis (LTEA) Assay for JUN Transcription Factor using HepaRG (AID 2283513)
Summary of the method: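 Differentiated HepaRG cells were exposed to chemicals for 48 h in serum-free induction medium, 8 concentrations from 100 uM in half-log steps, 0.5% DMSO vehicle, in duplicate. JUN mRNA was quantified by TaqMan qRT-PCR, normalized to ACTB, GAPDH, POLR2A.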

[13] = read-out: Lipase C (LIPC), LIPC (gene 3990); test: LTEA_HepaRG_LIPC: Life Technologies and Expression Analysis (LTEA) Assay for Lipase C (LIPC) using HepaRG (AID 2283514)
Summary of the method: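 HepaRG cells, 48 h after plating, treated in duplicate for 48 h in serum-free induction medium over 8 half-log concentrations from 100 uM, 0.5% DMSO. LIPC mRNA by TaqMan qRT-PCR normalized to ACTB/GAPDH/POLR2A; bidirectional fit versus DMSO.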

[14] = read-out: Lipoprotein lipase (LPL), LPL (gene 4023); test: LTEA_HepaRG_LPL: Life Technologies and Expression Analysis (LTEA) Assay for Lipoprotein lipase (LPL) using HepaRG (AID 2283515)
Summary of the method: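 Differentiated HepaRG cells, plated 48 h, then exposed 48 h in serum-free induction medium to 8 concentrations (top 100 uM, half-log steps) in 0.5% DMSO, duplicate. LPL mRNA measured by qRT-PCR, normalized to ACTB, GAPDH and POLR2A.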

[15] = read-out: MicroRNA 122 (MIR122), gene 406906; test: LTEA_HepaRG_MIR122: Life Technologies and Expression Analysis (LTEA) Assay for MicroRNA 122 (MIR122) using HepaRG (AID 2283516); note: the transcript read is the microRNA miR-122
Summary of the method: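 Differentiated human HepaRG cells were exposed 48 h in serum-free induction medium to eight half-log concentrations (top 100 uM, 0.5% DMSO). Transcript level was measured by TaqMan qRT-PCR, normalized to ACTB, GAPDH and POLR2A, and fitted bidirectionally versus DMSO.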

[16] = read-out: matrix metalloproteinase-10 (MMP10), MMP10 (gene 4319); test: LTEA_HepaRG_MMP10: Life Technologies and Expression Analysis (LTEA) Assay for matrix metalloproteinase-10 (MMP10) using HepaRG (AID 2283517)
Summary of the method: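 Differentiated HepaRG cells in serum-free induction medium exposed 48 h in duplicate to 8-point half-log series up to 100 uM in 0.5% DMSO. mRNA quantified by qRT-PCR, normalised to ACTB, GAPDH, POLR2A; bidirectional fit versus DMSO.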

[17] = read-out: MYC, MYC (gene 4609); test: LTEA_HepaRG_MYC: Life Technologies and Expression Analysis (LTEA) Assay for MYC using HepaRG (AID 2283518)
Summary of the method: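 Cells are thawed, plated and cultured 48 h, then treated for 48 h with test chemicals (eight half-log concentrations from 100 uM, 0.5% DMSO vehicle). RNA is isolated and MYC expression quantified by qRT-PCR against three housekeeping genes.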

[18] = read-out: matrix metalloproteinase-3 (MMP3), MMP3 (gene 4314); test: LTEA_HepaRG_MMP3: Life Technologies and Expression Analysis (LTEA) Assay for matrix metalloproteinase-3 (MMP3) using HepaRG (AID 2283519)
Summary of the method: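 HepaRG cells (~100,000/well) in serum-free induction medium were dosed in duplicate for 48 h with an 8-point half-log series from 100 uM, 0.5% DMSO. MMP3 mRNA was quantified by Fluidigm TaqMan qRT-PCR, normalized to three housekeeping genes.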

[19] = read-out: Paternally Expressed 10 (PEG10), PEG10 (gene 23089); test: LTEA_HepaRG_PEG10: Life Technologies and Expression Analysis (LTEA) Assay for Paternally Expressed 10 (PEG10) using HepaRG (AID 2283520)
Summary of the method: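 Differentiated HepaRG cells, plated 48 h then switched to serum-free induction medium, were exposed in duplicate for 48 h to eight half-log concentrations topping at 100 uM in 0.5% DMSO. PEG10 mRNA was quantified by TaqMan qRT-PCR, normalised to ACTB, GAPDH and POLR2A.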

[20] = read-out: Nuclear factor NF-kappa-B p105 subunit (Homo sapiens) (UniProt P19838); test: LTEA_HepaRG_NFKB1: Life Technologies and Expression Analysis (LTEA) Assay for Nuclear Factor Kappa B Subunit 1 (NFKB1) using HepaRG (AID 2283521);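 note: TaqMan qRT-PCR transcript normalised to ACTB GAPDH and POLR2A housekeeping genes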
Summary of the method: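 Differentiated human HepaRG cells in serum-free induction medium with 0.5% DMSO were exposed for 48 h to eight half-log concentrations, top 100 uM, in duplicate. NFKB1 mRNA measured by Fluidigm TaqMan qRT-PCR, normalised to ACTB, GAPDH and POLR2A; bidirectional fit versus DMSO.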

Measured: AC50

Nuclear factor NF-kappa-B p105 subunit (Homo sapiens), sequence (P19838 whole entry, looked up): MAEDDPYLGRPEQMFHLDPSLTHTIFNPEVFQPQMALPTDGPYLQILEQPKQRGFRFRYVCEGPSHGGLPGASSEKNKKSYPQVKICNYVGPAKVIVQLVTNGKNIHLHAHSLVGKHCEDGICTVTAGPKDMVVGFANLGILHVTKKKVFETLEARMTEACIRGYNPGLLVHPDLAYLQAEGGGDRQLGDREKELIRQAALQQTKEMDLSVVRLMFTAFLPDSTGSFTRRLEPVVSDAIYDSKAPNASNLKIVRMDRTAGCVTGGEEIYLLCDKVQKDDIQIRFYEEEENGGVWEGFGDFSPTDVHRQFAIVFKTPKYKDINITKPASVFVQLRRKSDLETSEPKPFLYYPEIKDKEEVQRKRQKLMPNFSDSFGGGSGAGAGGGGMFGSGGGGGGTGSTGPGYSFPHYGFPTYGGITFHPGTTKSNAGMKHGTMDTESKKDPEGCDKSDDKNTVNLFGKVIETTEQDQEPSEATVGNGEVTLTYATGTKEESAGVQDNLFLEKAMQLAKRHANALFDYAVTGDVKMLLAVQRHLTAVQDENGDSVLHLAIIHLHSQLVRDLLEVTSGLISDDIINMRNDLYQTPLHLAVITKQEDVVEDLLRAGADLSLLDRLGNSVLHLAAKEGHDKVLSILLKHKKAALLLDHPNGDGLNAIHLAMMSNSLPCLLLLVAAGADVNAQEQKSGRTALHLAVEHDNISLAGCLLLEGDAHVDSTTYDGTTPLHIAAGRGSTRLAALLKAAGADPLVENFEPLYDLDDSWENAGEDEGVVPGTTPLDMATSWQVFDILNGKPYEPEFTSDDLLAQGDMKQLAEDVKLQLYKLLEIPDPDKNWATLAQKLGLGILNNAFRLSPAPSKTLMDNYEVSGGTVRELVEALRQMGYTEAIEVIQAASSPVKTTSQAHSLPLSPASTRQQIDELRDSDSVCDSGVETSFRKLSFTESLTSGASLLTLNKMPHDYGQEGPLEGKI
Hypoxia-inducible factor 1-alpha (Homo sapiens), sequence (Q16665 whole entry, looked up): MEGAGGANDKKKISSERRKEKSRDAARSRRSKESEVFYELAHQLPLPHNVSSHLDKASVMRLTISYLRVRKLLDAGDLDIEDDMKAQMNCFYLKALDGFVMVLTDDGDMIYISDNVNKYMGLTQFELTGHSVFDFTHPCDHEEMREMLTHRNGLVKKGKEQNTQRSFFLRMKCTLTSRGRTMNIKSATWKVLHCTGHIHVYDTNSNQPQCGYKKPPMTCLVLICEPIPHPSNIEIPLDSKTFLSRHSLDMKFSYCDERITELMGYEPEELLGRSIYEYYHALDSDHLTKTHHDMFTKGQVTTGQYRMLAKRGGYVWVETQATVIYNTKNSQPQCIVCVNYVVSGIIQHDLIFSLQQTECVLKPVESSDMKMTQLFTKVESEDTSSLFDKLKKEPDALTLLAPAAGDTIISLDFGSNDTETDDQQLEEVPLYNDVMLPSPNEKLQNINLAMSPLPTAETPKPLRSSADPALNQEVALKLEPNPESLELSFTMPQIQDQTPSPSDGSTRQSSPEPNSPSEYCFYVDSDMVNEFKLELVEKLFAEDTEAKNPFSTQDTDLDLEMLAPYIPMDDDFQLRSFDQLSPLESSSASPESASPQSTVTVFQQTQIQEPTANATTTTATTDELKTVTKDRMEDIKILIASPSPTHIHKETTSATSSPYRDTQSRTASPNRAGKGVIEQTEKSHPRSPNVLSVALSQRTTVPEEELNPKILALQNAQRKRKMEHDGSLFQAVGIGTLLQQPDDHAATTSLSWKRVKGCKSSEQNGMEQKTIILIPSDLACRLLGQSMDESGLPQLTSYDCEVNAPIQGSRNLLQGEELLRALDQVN

CC(C)(C)c1ccccc1O
inactive: all assays above

Oc1c(Cl)cc(Cl)cc1Cl
not listed: [5] | [20]
inactive: all other assays above

Oc1cc(Cl)c(Cl)cc1Cl
active: [11] 50 µM
not listed: [1]
inactive: all other assays above

Clc1cccc(Cl)c1Cl
not listed: [9]
inactive: all other assays above
